Source: PubChem BioAssay AID1460 (National Center for Advancing Translational Sciences (NCATS), 2008)
The campaign covered roughly 270,000 compounds. About 5,800 (2.1%) were called active. Inconclusive results (about 16%) are left out. This is one part of a sample in which actives are shown more often than they occur. Calls follow the shape of the dose curve; as a rule, active = well fitted inhibition curve with a large enough effect; inconclusive = small, poorly fitted or top-dose-only effect; inactive = flat fitted curve, though single readings scatter.

These molecules were tested against Microtubule-associated protein tau (Homo sapiens) (UniProt P10636) (assay: qHTS for Inhibitors of Tau Fibril Formation, Thioflavin T Binding). Conditions: recombinant tau K18 P301L, heparin-induced fibrillization, ThT fluorescence; series mostly up to 57.4 µM.
Sequence of Microtubule-associated protein tau (Homo sapiens) (P10636 561-689 P618L limits assumed): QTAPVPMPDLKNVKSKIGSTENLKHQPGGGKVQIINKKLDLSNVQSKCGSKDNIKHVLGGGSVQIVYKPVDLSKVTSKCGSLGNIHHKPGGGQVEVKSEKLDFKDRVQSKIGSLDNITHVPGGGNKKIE
In short: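 Using a mix of unlabeled (15 uM) and Alexa 594-labeled (0.24 uM) tau K18 P301L, heparin-triggered fibrillization over 6 hr at 37 C was scored by ThT fluorescence.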
Also: nearly all actives have a fitted effect of over 55% in size.
Potency is read from the fitted curve at half-maximal effect.

Potency, inactive:
Cc1ccc2c(=O)c(C(=O)c3ccc(F)cc3)cn(CC(=O)NC3CCCCC3)c2n1, COc1ccccc1CCNC(=O)c1cccn1-c1nnc(N2CCCCC2)s1, COc1ccc(CCNC(=O)Cn2c(=O)cc(C(F)(F)F)c3c(C)nn(C)c32)c(OC)c1, CCOc1ccc(/C=N/NC(=O)C(C)Sc2ccccn2)cc1OCC (stereo not given), Cc1nn(C)c(Oc2ccccc2)c1[N+](=O)[O-], CCCCN(CC)CCCNC(=O)Cn1ncc2c([nH]c3ccc(C)cc32)c1=O, Cc1ccc2oc3c(c(=O)c2c1)C(c1ccc([N+](=O)[O-])cc1)N(CCCN1CCOCC1)C3=O (stereo not given), Cc1nn(C(C)C(=O)Nc2ccc(C(C)C)cc2)c(=O)c2c1sc1ccccc12 (stereo not given), OCCN1CCN(C(=S)c2ccc(-c3ccccc3)cc2)CC1, CCOc1cccc(NC(=O)c2ccc(F)c(S(=O)(=O)N(CC)c3cccc(C)c3)c2)c1, CCCCc1nnc(NC(=O)CSc2nc(C)cc(=O)[nH]2)s1, COc1cccc(C(=O)NC(=O)Nc2ccc(-c3cc(C(F)(F)F)nn3-c3ccccc3)cc2)c1, CCCNC(=O)C1CCN(c2nc3ccc(C)cc3[nH]2)CC1, C=CCNC(=S)NNC(=O)c1cc(Cl)ccc1OC, Cc1ccc(N2C(=O)C3C(c4ccccc4)(C2=O)C3(c2ccccc2)c2ccccc2)cc1 (stereo not given), COc1cc(/C=N/NC(=O)c2ccccc2)ccc1OS(=O)(=O)c1ccccc1, Cc1nc2cc(NC(=O)CSc3nc4c(C)cccc4cc3C#N)ccc2s1, COc1cccc(-n2cc(C(=O)NCc3cccc(Cl)c3)c3ccccc3c2=O)c1, COc1ccc(OC)c(NC(=O)CSC2=Nc3ccccc3C3=NC(CC(=O)NCCc4ccccc4)C(=O)N23)c1 (stereo not given), O=C(Nc1ccc(Oc2ccccc2)cc1)C1CCN(S(=O)(=O)c2ccc(Cl)cc2)CC1, CCCNC(=O)C1CC(=O)N(c2ccc(OCC(=O)Nc3cccc(C)c3C)cc2)C1 (stereo not given), COc1ccc(CNC(=O)c2cc3c(s2)-c2ccccc2OC3)cc1, Cc1ccc(NS(=O)(=O)c2ccc(C)c(NC(=O)COc3ccc4ccccc4c3)c2)c(C)c1, CCN1CCc2nc(NC(=O)c3cc(F)c(F)cc3Cl)sc2C1, CCC(=O)N1c2ccccc2CC1C(=O)N1CCN(c2cccc(OC)c2)CC1 (stereo not given), O=C(Nc1ccc(F)cc1F)c1ccc2c(=O)n3c(nc2c1)CCCCC3, CC(=O)c1ccc(NC(=O)CCc2nc(-c3ccc(C)cc3)no2)cc1, CCn1cc(C(=O)NCCc2ccccc2)c(=O)c2cc(S(=O)(=O)N3CCCCCC3)ccc21, CCOC(=O)c1ccc(N2C(=O)c3n[nH]c(-c4ccco4)c3C2c2ccc(O)cc2)cc1 (stereo not given), O=C(Nc1nnc(C2CC(=O)N(c3ccc(Cl)cc3)C2)s1)c1ccco1 (stereo not given), Cc1ccc(-c2csc(NC(=O)c3cnccn3)n2)cc1C, COc1ccc(S(=O)(=O)n2nc(C)c(S(=O)(=O)N3CCCCCC3)c2C)cc1, COc1ccc(CCNc2ncnc3onc(-c4ccc(Cl)cc4)c23)c(OC)c1, COc1ccccc1CNc1nccn(-c2ccc(F)cc2)c1=O, Cc1cccc(CC(=O)Nc2cccc(-c3cn4cccnc4n3)c2)c1, CC(C)(C)OC(=O)NCCCC1=CC2=CC(=O)C(C)(OC(=O)c3ccco3)C(=O)C2=CO1 (stereo not given), COc1cc(COCC(O)CN2CCN(Cc3ccc4c(c3)OCO4)CC2)cc(OC)c1OC (stereo not given), OCC(CO)(CO)NCc1ccc(-c2ccccc2)cc1, CCc1ccc(NC(=O)CN2C(=O)CCSc3ccc(S(=O)(=O)N4CCCC4)cc32)cc1, COc1ccc(N2CCN(C(=O)CSc3nc4cc(OC)c(OC)cc4cc3C#N)CC2)cc1, Cc1ccccc1OCCOc1ccc([N+](=O)[O-])cc1/C=N/n1cnnc1, Cc1ccc(S(=O)(=O)Nc2nc3ccccc3s2)cc1[N+](=O)[O-], Cc1oc2c(c1C(=O)N1CCOCC1)C(=O)c1ccccc1C2=O, Cc1ccccc1CCNC(=O)C1CCN(c2nc3ccccc3nc2C(F)(F)F)CC1, CC(=O)Nc1cccc(NC(=O)CSc2cn(CC(=O)N3CCCC3)c3ccccc23)c1, CCOC(=O)c1c(NC(=O)c2ccc(S(=O)(=O)N3CCCC(C)C3)cc2)sc2c1CCN(C(C)C)C2 (stereo not given), COc1ccc(S(=O)(=O)c2c(Nc3ccc(C)cc3)sc(C(=O)c3ccc(C)cc3)c2N)cc1, Cc1[nH]c2ccccc2c1SCC(=O)Nc1nccs1, O=C(CSc1nc2c(c(=O)[nH]1)CN(Cc1ccc3c(c1)OCO3)CC2)Nc1cc(F)ccc1F, CCN(CC)C(=O)C(=O)Nc1cccc(Br)c1, CC(=O)NC(Cc1ccccc1)C(=O)NC1CCN(c2ncccc2[N+](=O)[O-])CC1 (stereo not given), Cn1nnnc1SCCCNCc1cccc(OCc2ccc(Cl)cc2)c1

Potency, active:
Cc1ccc(-n2[nH]c(C)c(/C=N/N3C(=O)c4cccc5cccc(c45)C3=O)c2=O)cc1 22.4 µM, O=[N+]([O-])c1cc(Br)c(O)c(/C=N/Nc2nc3ccccc3s2)c1 4.47 µM, Cc1ccc(-c2csc(NNC(=O)c3ccccc3)n2)cc1 12.6 µM, Cc1ccc(N=C2NC(=O)/C(=C/C=C/c3ccco3)S2)cc1C 4.47 µM, COc1cc(/C=N\Nc2nc(-c3cccs3)c(NC(C)=O)s2)ccc1O 15.8 µM, O=C(N/N=C/c1ccc([N+](=O)[O-])cc1)c1c[nH]c2ccccc12 2.82 µM, CCCOc1ccc(Cn2c(O)cc(=O)[nH]c2=O)cc1 25.1 µM, C(=N\N1CCN(c2ccccn2)CC1)/C1=C(N2CCOCC2)C(=C/c2ccccc2)/CC1 11.2 µM, CC(C)c1ccc(Nc2nnc(SCC(=O)c3nnc(-c4ccccc4)o3)s2)cc1 17.8 µM, C/C(=C\c1ccccc1)C1NC(=O)c2c(sc3c2CCCC3)N1 (stereo not given) 3.55 µM, CN(C)/N=C/c1cc(Cl)cc([N+](=O)[O-])c1O 15.8 µM, OCCC#Cc1ccc(CN2CCN(Cc3ccsc3)C(CCO)C2)cc1 (stereo not given) 11.2 µM, CCOc1cc(C2C(C(=O)OC)=C(C)NC3=C2C(=O)c2ccccc23)ccc1O (stereo not given) 14.1 µM
